Assay results taken from PubChem BioAssay AID1645855 (Buhrlage Lab, Dana-Farber Cancer Institute and Novartis …, 2021).
Screen size: about 47,000 compounds; about 3,100 (6.6%) were called active. Cut-off read from the data, not from the text of the source: active = inhibition above about 30%; inactive = the rest. Shown is part of a subset that was picked to be rich in actives.

target: Ubiquitin carboxyl-terminal hydrolase 17-like protein 5 (Homo sapiens) (UniProt A8MUK1); experiment: blocks human USP17 ubiquitin-rhodamine cleavage (AID 1645855); details: purified USP17, Ub-rhodamine cleavage fluorescence, 3 h; at 50 µM; stronger effect = higher value
Sequence (A8MUK1 whole entry, looked up): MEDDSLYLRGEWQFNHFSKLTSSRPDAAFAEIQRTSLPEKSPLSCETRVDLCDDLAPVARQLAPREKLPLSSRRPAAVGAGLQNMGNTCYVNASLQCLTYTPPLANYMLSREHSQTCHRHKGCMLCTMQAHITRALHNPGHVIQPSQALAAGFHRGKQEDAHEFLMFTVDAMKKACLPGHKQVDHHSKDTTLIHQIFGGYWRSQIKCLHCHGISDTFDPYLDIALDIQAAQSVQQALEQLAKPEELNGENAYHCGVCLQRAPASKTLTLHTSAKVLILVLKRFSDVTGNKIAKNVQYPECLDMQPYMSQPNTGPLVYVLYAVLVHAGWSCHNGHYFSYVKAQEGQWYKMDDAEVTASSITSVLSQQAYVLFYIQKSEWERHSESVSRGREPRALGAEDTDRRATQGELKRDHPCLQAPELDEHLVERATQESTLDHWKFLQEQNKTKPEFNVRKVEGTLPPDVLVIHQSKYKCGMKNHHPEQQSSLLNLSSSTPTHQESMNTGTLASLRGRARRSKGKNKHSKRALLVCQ

inhibition, active:
O=S(=O)(Nc1cccc(O)c1)c1ccc2oc3ccc(S(=O)(=O)Nc4cccc(O)c4)cc3c2c1 39.1%
COc1cccc(N2CCN(C(=O)Nc3ccc4c(c3)NC(=O)CO4)CC2)c1 45%
Cc1ccc2[nH]c3c(=O)n(Cc4ccccn4)cnc3c2c1 48.9%
Cc1cc(NC(=O)COC(=O)c2cccc(C)c2O)ccc1Br 37%
Cc1ccccc1-c1nc(-c2cccc(OCC(=O)N3CCOCC3)c2)no1 48.9%

inhibition, inactive:
COc1ccc(NC(=O)c2cc(=O)[nH]c3ccccc23)cc1S(=O)(=O)N1CCOCC1 -3.19%
COc1cccc(C2C(C(=O)Nc3ccccc3C)=C(C)Nc3ncnn32)c1OCc1ccccc1 (stereo not given) -19.2%
CC(O)CNc1ncnc2c1oc1nc(C(C)C)c3c(c12)CCC3 (stereo not given) 3.5%
Cc1nc(-c2ccc(C)c(S(=O)(=O)NCC(=O)Nc3cccc(Cl)c3)c2)no1 -1.55%
O=C(O)C1CCCN1C(=O)C1CCN(S(=O)(=O)c2ccccc2)CC1 (stereo not given) 0.0755%
COc1ccc(-c2nc(N(Cc3ccccc3)C(=O)CN3CCOCC3)sc2C)cc1 -13.9%
CC(C)[C@H](NC(=O)N1CCn2c1nc1ccccc12)C(=O)NCCc1ccccc1 -12.9%
Cc1ccc(N(C)C(=O)CCn2cnc3ccccc3c2=O)cc1 -3.3%
CC/C=C\[C@@H]1O[C@H]1C1=C(C)C(=O)C2(O1)C(=O)NC(OC)(C(=O)c1ccccc1)C2O (stereo not given in full) -4.56%
COc1ccc(-c2noc(CNC(=O)CCc3ccccc3)n2)cc1OC 8.5%
O=S1(=O)c2ccccc2O[C@H]2CCN(c3ncccn3)CC[C@@H]2N1Cc1cccnc1 -37.6%
FC(F)(F)Oc1ccc2[nH]c3c(c2c1)CNCC3 7.52%
CC1=N[C@@]2(CC[C@@H]3CN(C(=O)Nc4ccccc4C)C[C@@H]32)C(=O)N1CC1CC1 -23.9%
O=C(Nc1ccc(-c2nc3cccnc3s2)cc1)C(c1ccccc1)c1ccccc1 -146%
O=C(O)c1ccc(-n2cc(-c3cnccn3)cn2)cc1 1.05%
Cc1ccc(CNc2nnc(-c3nnc(C)o3)c3ccccc23)cc1 3.95%
Cc1cccc(NC(=O)C2CN(S(C)(=O)=O)c3ccccc3O2)c1C (stereo not given) -4.9%
CN(CCc1ccccn1)C(=O)c1cc2c(=O)oc3ccccc3c2s1 14.5%
CCOC(=O)c1cnc2c(C(F)(F)F)cccc2c1Sc1ccc(C)cc1C 3.52%
CC(=O)O[C@H]1CC[C@@]2(C)C(CC[C@]3(C)C2CCC2[C@@]4(C)CC[C@H](C(C)(C)O)C4C[C@H](O)[C@]23C)C1(C)C (stereo not given in full) 0.105%
